Test results as given in PubChem BioAssay AID1159580 (chemical genetic matrix, 2015).
Screen size: about 5,500 compounds; about 2,000 (36%) were called active. Not shown: some 18% with an inconclusive outcome. Cut-off read from the data, not from the text of the source: active = normalized growth mostly below about 0.91 (no sharp cut-off); inconclusive = no clear call, values can overlap the other calls; inactive = mostly above about 0.92. The list shows a part of the results.

Assay: chemical genetic growth profiling, strain panel (AID 1159580);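 note: tested at 20 µM; growth read once vehicle control cultures reached saturation at 30 °C; 1 = growth at the plate median or of vehicle wells; lower values mean less growth of the strain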
Conditions: growth OD
[1] = S. cerevisiae deletion strains, locus YAL013W, strain DEP1, stronger effect = lower value
[2] = S. cerevisiae deletion strains, locus YBR229C, strain ROT2, stronger effect = lower value
[3] = S. cerevisiae deletion strains, locus YDL101C, strain DUN1, stronger effect = lower value
[4] = S. cerevisiae deletion strains, locus YDR150W, strain NUM1, stronger effect = lower value
[5] = S. cerevisiae deletion strains, locus YEL061C, strain CIN8, stronger effect = lower value
[6] = S. cerevisiae deletion strains, locus YGR078C, strain PAC10, stronger effect = lower value
[7] = S. cerevisiae deletion strains, locus YHR030C, strain SLT2, stronger effect = lower value
[8] = S. cerevisiae deletion strains, locus YHR087W, strain rtc3, stronger effect = lower value
[9] = S. cerevisiae deletion strains, locus YJR043C, strain POL32, stronger effect = lower value
[10] = S. cerevisiae deletion strains, locus YJR075W, strain HOC1, stronger effect = lower value
[11] = S. cerevisiae deletion strains, locus YLR039C, strain RIC1, stronger effect = lower value
[12] = S. cerevisiae deletion strains, locus YLR058C, strain SHM2 (second series), stronger effect = lower value
[13] = S. cerevisiae deletion strains, locus YLR085C, strain ARP6, stronger effect = lower value
[14] = S. cerevisiae deletion strains, locus YLR262C, strain YPT6, stronger effect = lower value
[15] = S. cerevisiae deletion strains, locus YML094W, strain GIM5, stronger effect = lower value
[16] = S. cerevisiae deletion strains, locus YMR219W, strain ESC1, stronger effect = lower value
[17] = S. cerevisiae deletion strains, locus YMR263W, strain SAP30, stronger effect = lower value
[18] = S. cerevisiae deletion strains, locus YNL153C, strain GIM3, stronger effect = lower value
[19] = S. cerevisiae deletion strains, locus YNL298W, strain CLA4 (second series), stronger effect = lower value
[20] = S. cerevisiae deletion strains, locus YNL322C, strain KRE1, stronger effect = lower value
[21] = S. cerevisiae deletion strains, locus YNR030W, strain Alg12, stronger effect = lower value
[22] = S. cerevisiae deletion strains, locus YPL055C, strain LGE1, stronger effect = lower value
[23] = S. cerevisiae deletion strains, locus YPL241C, strain CIN2, stronger effect = lower value
[24] = S. cerevisiae deletion strains, locus YPR135W, strain CTF4, stronger effect = lower value
[25] = S. cerevisiae strains, strain wild type, stronger effect = lower value

Measured: normalized growth

CCCCOc1ccc(C(=O)CCC(=O)O)cc1
inactive: [1] 0.977 | S. cerevisiae deletion strains, locus YCL061C, strain MRC1, stronger effect = lower value 0.936 | S. cerevisiae deletion strains, locus YDL134C, strain PPH21, stronger effect = lower value 1.04 | [4] 0.934 | [5] 1 | [6] 0.939 | [7] 0.997 | [8] 0.982 | [10] 0.931 | S. cerevisiae deletion strains, locus YKL190W, strain CNB1, stronger effect = lower value 1.02 | [11] 0.945 | [12] 1.01 | [13] 0.985 | [14] 0.946 | [15] 1.01 | [16] 0.983 | [17] 0.969 | [19] 1.01 | [20] 1.01 | [21] 0.982 | S. cerevisiae deletion strains, locus YOL006C, strain TOP1, stronger effect = lower value 1.05 | [22] 0.909 | [23] 1.01 | [24] 1.03 | [25] 1.03
active: [2] 0.915 | [3] 0.886 | [9] 0.879 | [18] 0.904

CCCCOc1cc(C(=O)O)ccc1OC
inactive: [1] 0.97 | [2] 0.984 | [3] 0.987 | [4] 0.988 | [5] 1.01 | [6] 0.971 | S. cerevisiae deletion strains, locus YGR229C, strain SMI1, stronger effect = lower value 1 | [7] 0.999 | [8] 0.977 | [9] 0.985 | [10] 0.962 | [11] 1.02 | [12] 0.979 | [13] 1.01 | [14] 1.04 | [15] 1 | [16] 0.975 | [17] 0.977 | S. cerevisiae deletion strains, locus YMR307W, strain GAS1, stronger effect = lower value 0.956 | S. cerevisiae deletion strains, locus YNL128W, strain TEP1, stronger effect = lower value 1.02 | [18] 0.979 | [19] 1.03 | [20] 0.976 | [21] 0.999 | [22] 0.941 | [23] 1.01 | [24] 1.04 | [25] 1.02
